Laboratory results as given in the antibiotic and cytotoxicity screens of Wong et al. (2023).
The whole screen tested about 39,000 compounds, of which about 3,300 (8.5%) were called active. What follows is part of a selection rich in actives, with near analogues and random picks from the rest.

Each molecule was assayed on HepG2 (assay: cytotoxicity call (relative viability < 0.9)). Settings: 10 µM.
For `NCCc1cccc2ccccc12`, the cytotoxicity call was “inactive”. `CC(=O)N[C@H]1CCSC1=O` was tested, and the cytotoxicity call was “inactive”. For `CC1CCC2C(C)C(=O)OC3OC4(C)CCC1C32OO4` (stereo not given), the cytotoxicity call was “inactive”. For `COc1ccc(CCN)cc1OC`, the cytotoxicity call was “inactive”. In the case of `NCCc1c[nH]c2ccccc12`, the cytotoxicity call is reported as “inactive”. In the case of `NCCc1cc(O)c(O)cc1O`, the cytotoxicity call is reported as “inactive”. `NCC[C@H](NC(=O)[C@@H](N)CCCNC(N)=N[N+](=O)[O-])C(N)=O.O=CC(F)(F)F` was tested, and the cytotoxicity call was “inactive”. `CNC1C(O)C(OC2C(N)CC(N)C(OC3OC(C(C)O)C(O)C(O)C3N)C2O)OCC1(C)O` (stereo not given) was tested, and the cytotoxicity call was “inactive”. `O=[N+]([O-])OC1COC2C(O[N+](=O)[O-])COC12` (stereo not given) was tested, and the cytotoxicity call was “inactive”. For `c1ccc2sc(C3(N4CCCC4)CCCCC3)cc2c1`, the cytotoxicity call was “inactive”. For `Cc1ccc(CC2(N)CC2)cc1`, the cytotoxicity call was “inactive”. In the case of `CNCC(=O)c1ccc(O)cc1`, the cytotoxicity call is reported as “inactive”. With `CC(=O)OC[C@]12CCC(C)=C[C@H]1O[C@@H]1[C@H](O)[C@@H](OC(C)=O)[C@@]2(C)[C@]12CO2` the cytotoxicity call was “active”. With `N#[N+]CC(=O)OC[C@H](N)C(=O)O` the cytotoxicity call was “inactive”. `N[C@@]1(C(=O)O)CC[C@H](C(=O)O)C1.N[C@]1(C(=O)O)CC[C@@H](C(=O)O)C1` was tested, and the cytotoxicity call was “inactive”. With `CO[C@H]1[C@@H](O)[C@@H](C)O[C@H](O[C@H]2CC[C@@]3(C)[C@H]4CC[C@@]5(C)[C@@H](C6=CC(=O)OC6)CC[C@]5(O)[C@@H]4CC[C@]3(O)C2)[C@@H]1O` the cytotoxicity call was “inactive”. For `CC(C)(C)[C@H]1CC[C@@]2(CC1)C[C@@H](C[Si](C)(C)C)OO2`, the cytotoxicity call was “inactive”. With `CN1[C@@H]2CC[C@H]1CNC(=O)C2` the cytotoxicity call was “inactive”. In the case of `CN1CCN(c2nc(=O)c3c([nH]2)CCCC3)CC1`, the cytotoxicity call is reported as “inactive”. `CS(=O)(=O)N1CCO[C@]2(COCCN(Cc3ccncc3)C2)C1` was tested, and the cytotoxicity call was “inactive”. In the case of `COC(=O)C1CC(OC(C)=O)C(=O)C2C1(C)CCC1C(=O)OC(c3ccoc3)CC12C` (stereo not given), the cytotoxicity call is reported as “inactive”. In the case of `[N-]=[N+]=Nc1ccccc1C[C@@]1(C(=O)NCc2ccccc2)N=C(c2ccc(OCCCO)cc2)O[C@@H]1c1ccccc1N=[N+]=[N-]`, the cytotoxicity call is reported as “inactive”. In the case of `COc1ccc(OC(=O)N(C)C[C@H]2OCc3ccccc3-c3c(n(C)c4ccccc34)C(=O)N([C@H](C)CO)C[C@@H]2C)cc1`, the cytotoxicity call is reported as “inactive”. For `CCCC[C@@H](C)[C@@H](OC(=O)C[C@@H](CC(=O)O)C(=O)O)[C@H](C[C@@H](C)C[C@H](O)CCCC[C@@H](O)C[C@H](O)[C@H](C)N)OC(=O)C[C@@H](CC(=O)O)C(=O)O`, the cytotoxicity call was “inactive”. With `[N-]=[N+]=Nc1ccc2[nH]ccc2c1` the cytotoxicity call was “inactive”. With `Cc1ccc(OC(=O)N(C)C[C@H]2OCc3ccccc3-c3c(n(C)c4ccccc34)C(=O)N([C@@H](C)CO)C[C@@H]2C)cc1` the cytotoxicity call was “active”. In the case of `Cc1cccc(Cc2cnc[nH]2)c1C`, the cytotoxicity call is reported as “inactive”. With `O=C(C1CCCC1)N1C[C@@H]2CCNC[C@@H]21` the cytotoxicity call was “inactive”. With `O=C([O-])Cc1ccccc1.[Na+]` the cytotoxicity call was “inactive”. With `N[C@@H](Cc1ccccc1)c1ccc2c(c1)OCCO2` the cytotoxicity call was “inactive”. With `CC1=C(O)C(=O)C=C2C1=CC=C1C2(C)CCC2(C)C3CC(C)(C(=O)O)CCC3(C)CCC12C` (stereo not given) the cytotoxicity call was “active”. In the case of `NC(=O)C12CC(CN1)C2`, the cytotoxicity call is reported as “inactive”. `C[C@H]1CN([C@@H](C)CO)C(=O)c2c(c3ccccc3n2C)-c2ccccc2CO[C@@H]1CN(C)C(=O)Oc1ccccc1` was tested, and the cytotoxicity call was “inactive”. `C[C@@H](O)CN1C[C@H]2C[C@@H](C1)c1cccc(=O)n1C2` was tested, and the cytotoxicity call was “inactive”. For `CC(=O)[O][Cd][O]C(C)=O`, the cytotoxicity call was “inactive”. `CC1(C)NN1CCCN1NC1(C)C` (stereo not given) was tested, and the cytotoxicity call was “inactive”. `CC(C)(C)NCC(O)c1cc(Cl)c(N)c(Cl)c1.Cl` (stereo not given) was tested, and the cytotoxicity call was “inactive”. `O=c1n(Cl)c(=O)n(Cl)c(=O)n1Cl` was tested, and the cytotoxicity call was “inactive”. For `CC[C@H]1/C=C/C=C/C[C@@H](C)[C@H](O)[C@@](C)(O)C(=O)[C@@H](C)[C@H](O)[C@@H](C)C(=O)[C@@H](C)[C@H](O)[C@@H](C)/C=C/C(=O)O[C@@H]2[C@H](C)[C@H](CC1)O[C@]1(CC[C@H](C)[C@H](C[C@@H](C)O)O1)[C@H]2C`, the cytotoxicity call was “inactive”. With `O=S1(=O)COC2(CNC2)CN1` the cytotoxicity call was “inactive”. `C=C(C)C1Cc2c(ccc3c2OC2COc4cc(OC)c(OC)cc4C2C3=O)O1` (stereo not given) was tested, and the cytotoxicity call was “active”. `COc1cccc2c1C(=O)c1c(O)c3c(c(O)c1C2=O)C[C@@](O)(C(=O)CO)C[C@@H]3O[C@H]1C[C@H](N2CCO[C@H](OC)C2)[C@H](O)[C@H](C)O1` was tested, and the cytotoxicity call was “active”. For `CNCC(O)c1ccc(O)cc1.CNCC(O)c1ccc(O)cc1.O=C(O)C(O)C(O)C(=O)O` (stereo not given), the cytotoxicity call was “inactive”. `COc1cc(C2c3cc4c(cc3C(O)C3COC(=O)C23)OCO4)cc(OC)c1OC` (stereo not given) was tested, and the cytotoxicity call was “active”. `N#CCCN1CCCC2(CCCC2)C1` was tested, and the cytotoxicity call was “inactive”. `C[C@@H]1CC[C@@]2(OC1)O[C@H]1C[C@H]3[C@@H]4CC=C5C[C@@H](O[C@@H]6O[C@H](CO)[C@@H](O[C@@H]7O[C@@H](C)[C@H](O)[C@@H](O)[C@H]7O)[C@H](O)[C@H]6O[C@@H]6O[C@@H](C)[C@H](O)[C@@H](O)[C@H]6O)CC[C@]5(C)[C@H]4CC[C@]3(C)[C@H]1[C@@H]2C` was tested, and the cytotoxicity call was “active”. With `Cc1ccc2nc(CCN)[nH]c2c1` the cytotoxicity call was “inactive”. With `Cc1cc2ccccc2n1CCN` the cytotoxicity call was “inactive”. `Nc1nc(N)nc(NC2CC2)n1` was tested, and the cytotoxicity call was “inactive”. For `CNC(C)(C)Cc1ccccc1.O=S(=O)(O)O`, the cytotoxicity call was “inactive”. `Cc1cc(C2=NO[C@](c3cc(Cl)cc(Cl)c3)(C(F)(F)F)C2)ccc1C(=O)NCC(=O)NCC(F)(F)F` was tested, and the cytotoxicity call was “inactive”. For `C[C@@H]1CC[C@@]2(OC1)O[C@H]1[C@@H](O)[C@H]3[C@H]4CC[C@H]5C[C@H](O[C@@H]6O[C@H](CO)[C@H](O[C@@H]7O[C@H](CO)[C@@H](O)[C@H](O[C@@H]8OC[C@@H](O)[C@H](O)[C@H]8O)[C@H]7O[C@@H]7O[C@H](CO)[C@H](O)[C@H](O[C@@H]8O[C@H](CO)[C@@H](O)[C@H](O)[C@H]8O)[C@H]7O)[C@H](O)[C@H]6O)[C@H](O)C[C@]5(C)[C@@H]4CC[C@]3(C)[C@H]1[C@@H]2C`, the cytotoxicity call was “inactive”. With `O=C1C=CC(=O)c2c(O)cccc21` the cytotoxicity call was “active”. For `COCCCNC(=O)[C@@]1(Cc2ccccc2CN=[N+]=[N-])N=C(c2ccc(OCCCO)cc2)O[C@H]1c1ccccc1CN=[N+]=[N-]`, the cytotoxicity call was “active”. With `CC(=O)OC1CC(OC2C(O)CC(OC3C(O)CC(OC4CCC5(C)C(CCC6C5CC(O)C5(C)C(C7=CC(=O)OC7)CCC65O)C4)OC3C)OC2C)OC(C)C1OC1OC(CO)C(O)C(O)C1O` (stereo not given) the cytotoxicity call was “active”.
